In PubChem BioAssay one finds composite z-score and z-score data, which are given here for 13 compounds.

The structures appear in SMILES notation. The source made the active and inactive calls. Unless noted, the rule behind the calls is not given here.

The subject of assay [1] is XIP peptide (Xip251-270) binding. Kind of assay: XIP fragment 251-270 binding compounds – biochemical, small-molecule microarray, fluorescence 635/667 nm, 0.1 µg/mL protein, primary screen (AID 1182). Particulars: fluorescent protein binding, 635 nm, higher = more signal, called active from +8 up or from −8 down.
Assay [2] deals with XIP peptide (Xip251-270). Kind of assay: compounds binding XIP fragment 251-270 – biochemical, small-molecule microarray, fluorescence 635/667 nm, 0.5 µg/mL protein, primary screen (AID 1183). Particulars: fluorescence 635 nm, higher = more signal.
The nature of assay [3]: blood-stage malaria parasite viability loss – strain 3D7, DAPI fluorescence, 100 nL, primary screen (AID 1184).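 Note: parasites grown inside human red blood cells in medium with human serum.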 Particulars: P. falciparum 3D7 growth, 3 d, higher = more signal.
The target of assay [4] is Homeobox protein Hox-A13 (Mus musculus) (UniProt Q62424). Kind of assay: disruptors of Hoxa13 oligonucleotide interaction – biochemical, fluorescence polarization, labeled oligonucleotide, primary screen (AID 1185). Particulars: Hoxa13:DNA binding, 15 min, higher = more signal, called active from +8 up or from −8 down. On the technique in general: In fluorescence polarisation assays a small probe gives low polarisation when free and higher when bound to something large.

The nature of assay [5]: blockers of DNA damage checkpoint Chk1 activation – imaging, HeLa, hydroxyurea, phospho-Chk1 antibody, percent positive cells, primary screen (AID 1186). Particulars: hydroxyurea-induced phospho-Chk1 immunofluorescence imaging, higher = more signal.
Assay [6] can be described thus: blockers of DNA damage checkpoint Chk1 activation – imaging, HeLa, hydroxyurea, phospho-Chk1 nuclear intensity, primary screen (AID 1187). As to conditions: hydroxyurea-induced phospho-Chk1 immunofluorescence imaging, higher = more signal.

Homeobox protein Hox-A13 (Mus musculus), sequence (Q62424 whole entry, looked up): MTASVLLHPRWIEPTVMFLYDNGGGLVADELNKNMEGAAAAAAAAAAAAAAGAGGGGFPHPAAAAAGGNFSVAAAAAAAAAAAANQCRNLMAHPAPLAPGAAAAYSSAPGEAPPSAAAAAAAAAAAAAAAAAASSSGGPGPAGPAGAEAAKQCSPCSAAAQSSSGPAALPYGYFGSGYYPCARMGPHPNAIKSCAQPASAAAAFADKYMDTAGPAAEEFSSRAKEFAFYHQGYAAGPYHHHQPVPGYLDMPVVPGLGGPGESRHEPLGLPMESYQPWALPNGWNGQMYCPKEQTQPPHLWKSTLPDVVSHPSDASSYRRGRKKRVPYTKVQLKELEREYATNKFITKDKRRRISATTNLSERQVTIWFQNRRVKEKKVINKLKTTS

Turning to `O=C1N(Cc2ccccc2)c2ccccc2[C@H]2OC(c3ccc(OCCCO)cc3)=N[C@@]12CCS(=O)(=O)c1ccccc1`, the results for the composite z-score in assay [1] and in assay [2] were 0.0535 (inactive) and 0.371, respectively. For the same compound, the z-score is -2.56 in assay [3], -1.54 (inactive) in assay [4], -0.103 (inactive) in assay [5] and -0.0726 (inactive) in assay [6].
For the compound `CC(C)(C)OC(=O)CC[C@]1(C(=O)N2CCCCC2)N=C(c2ccc(OCCCO)cc2)O[C@H]1c1ccccc1CN=[N+]=[N-]`, the composite z-score was 1.25 (inactive) in assay [1] and 0.855 in assay [2]. In addition, the z-score is -2.26 in assay [3], -2.91 (inactive) in assay [4], -0.692 (inactive) in assay [5] and -0.917 (inactive) in assay [6].
Take `C=C[C@H](C)[C@H](OC(=O)Nc1ccc(SC)cc1)c1ccc(O)c2ccccc12`: the composite z-score is 0.273 (inactive) in assay [1] and 0.151 in assay [2]. The z-score was -0.243 in assay [3], -5.27 (inactive) in assay [4], -0.08 (inactive) in assay [5] and -0.437 (inactive) in assay [6].
Take `COC(=O)C(CC#Cc1ccc2c(c1)[C@]1(C(=O)N2)[C@H](c2ccc(OCCO)cc2)N2[C@H](c3ccccc3)[C@H](c3ccccc3)OC(=O)[C@H]2[C@@H]1C(=O)O)C(=O)OC`: the figures for the composite z-score in assay [1] and in assay [2] were 0.817 (inactive) and 0.862, respectively. Also, the z-score in assay [3] was 0.663; in assay [4] it was -5.67 (inactive); in assay [5], 0.0445 (inactive); in assay [6], 0.436 (inactive).
As to `COC(=O)[C@@]1(Cc2ccc(OC)cc2)[C@H]2c3cc(C(=O)N4CCCC4)n(CCF)c3C[C@H]2CN1C(=O)c1ccccc1`, the composite z-score in assay [1] was 1.24 (inactive); in assay [2], 0.388. Also, the z-score was -1.8 in assay [3], -5.44 (inactive) in assay [4], 0.128 (inactive) in assay [5] and -0.0625 (inactive) in assay [6].
On to `N#Cc1ccc(NN2C(C(O)c3ccco3)C=CC3C(=O)N(c4ccccc4)C(=O)C32)cc1` (stereo not drawn), for which the figures for the composite z-score in assay [1] and in assay [2] were -0.323 (inactive) and 0.347, respectively. Also, the z-score is 1.1 in assay [3], -1.96 (inactive) in assay [4], -0.124 (inactive) in assay [5] and -0.228 (inactive) in assay [6].
For the compound `CO[C@H]1O[C@H](CO)[C@@H](OC(=O)Nc2cccc(F)c2)[C@H](OC(=O)Nc2ccc3c(c2)OCO3)[C@H]1OC(=O)Nc1ccc2c(c1)OCO2`, the composite z-score in assay [1] is 1.87 (inactive); in assay [2], 0.813. Further, the z-score is -1.34 in assay [3], -7.92 (inactive) in assay [4], -0.178 (inactive) in assay [5] and 0.0427 (inactive) in assay [6].
`COc1ccc(C#Cc2ccc3c(c2)[C@]2(C(=O)N3)[C@H](C(N)=O)[C@H]3C(=O)O[C@H](c4ccccc4)[C@H](c4ccccc4)N3[C@@H]2c2ccc(O)cc2)cc1`: the figures for the composite z-score in assay [1] and in assay [2] were 1.13 (inactive) and 0.712, respectively. The z-score in assay [3] was 0.0021; in assay [4], -0.559 (inactive); in assay [5], -0.607 (inactive); in assay [6], -0.861 (inactive).
In the case of `CC1CC/C=C\[C@H]2OC34C=CCN(c5ccc(Cl)cc5)C(=O)[C@H]3N(C(CO)C(C)C)C(=O)[C@]4(C)C2C(=O)O1` (stereo partly drawn), the composite z-score was -0.279 (inactive) in assay [1] and 0.277 in assay [2]. Further, the z-score was -0.0809 in assay [3], -5.44 (inactive) in assay [4], -0.466 (inactive) in assay [5] and -0.512 (inactive) in assay [6].
As for `COC(=O)[C@]1(Cc2ccccc2CN=[N+]=[N-])N=C(c2ccc(OCCCO)cc2)O[C@@H]1c1ccccc1`, the composite z-score in assay [1] is 0.0835 (inactive); in assay [2] it was 0.534. For the same compound, the z-score is -2.17 in assay [3], -4.62 (inactive) in assay [4], -0.346 (inactive) in assay [5] and -0.91 (inactive) in assay [6].
Turning to `COC(=O)[C@@]1(Cc2ccc(OC)cc2)[C@H]2c3cc(C(=O)N(C)C)n(CCF)c3C[C@H]2CN1C(=O)c1ccccc1`, the composite z-score was 0.0026 (inactive) in assay [1] and 0.449 in assay [2]. Further, the z-score was -1.65 in assay [3], -3.59 (inactive) in assay [4], 0.326 (inactive) in assay [5] and -0.241 (inactive) in assay [6].
`COCC(=C=CC[C@@H](O)c1ccccc1OCCO)C[C@@H](O)c1ccccn1`: the composite z-score in assay [1] was 0.416 (inactive); in assay [2], 0.76. The z-score is -0.991 in assay [3], -6.18 (inactive) in assay [4], 0.413 (inactive) in assay [5] and 0.289 (inactive) in assay [6].
For the compound `CC(C)CNC(=O)[C@@]1(c2ccc([N+](=O)[O-])cc2)CC(=O)N(C(C)C)[C@@H]1c1ccc(CO)cc1`, the composite z-score in assay [1] was -0.299 (inactive); in assay [2], 0.131. The z-score is -0.253 in assay [3], -1.21 (inactive) in assay [4], -0.19 (inactive) in assay [5] and -0.0822 (inactive) in assay [6].
